Sampled rows, rich in hits. Any-hit rate of the full collection: about 5.7%.
ATXN viability: viability counter-screen for ATXN expression inhibitors; S2 cells (HEK-293 line with an ATXN2-luciferase reporter) viability, CellTiter-Fluor protease fluorescence, 24 h; Potency, µM (titrated, usually from 56.7 µM), usual class: cytotoxic; 400,000 tested, 0.49% active; AID 651635; further: nearly all actives have a fitted effect of over 40% in size
TGFb SMAD3 inh: TGF-b pathway inhibition; HepG2 CAGA-GFP TGF-b/SMAD3 reporter, GFP fluorescence, 18 h; TGF-beta stimulated, 500 pg/mL final; AID 588855; 410,000 tested, 1.2% active; Potency, µM (series often up to 46.1 µM), hits mostly inhibitors; further: nearly all actives have a fitted effect of over 65% in size
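Cell-based qHTS in HEPG2 carrying a CAGA-GFP Smad reporter; compounds added before 500 pg/mL final TGF-beta, 18 h incubation at 37 degrees C, GFP fluorescence quantified per cell by imaging cytometry.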
ATXN2 expr inh: ATXN2 expression inhibition. AID 1745845. HEK-293 ATXN2-luciferase reporter, luminescence, 24 h. Potency, µM (titrated, usually from 57 µM), hits mostly inhibitors. 360,000 tested, 0.72% active; further: nearly all actives have a fitted effect of over 55% in size
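ATXN2-luciferase reporter cells (luciferase flanked by upstream and downstream ATXN2 gene portions) were treated 24 h at 37 °C with compounds at up to 57 uM. SteadyGlo luminescence gave expression; GF-AFC fluorescence gave viability.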
HepG2 viability: kills HepG2 cells in TGF-b inhibitor counter-screen; HepG2 CAGA-GFP viability, ATP luminescence, 18 h; Potency, µM (doses to about 46.1 µM), hits mostly cytotoxic; 410,000 tested, 0.76% active
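CellTiter-Glo luminescence gave cytotoxicity after 18 hours at 37 degrees C. The cells were HepG2 CAGA-GFP in 1% FBS DMEM, stimulated with 500 pg/mL TGF-beta after compound addition. %Activity was normalised to no-cell wells (complete cell-killing) and DMSO (no toxicity), and curves were fitted and classified.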
IL-1B inflam inh: inflammasome signaling inhibition, IL-1 beta readout | THP-1 LPS/ATP IL-1B secretion, AlphaLISA, 16 h; active compounds read low | activity change, % at 57.5 µM | 360,000 tested, 4.7% active; in the data active means activity change below about -50%; inconclusive means mostly about -30% to -49%
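Secreted IL-1B measured by AlphaLISA bead assay after 16 h compound exposure of THP-1 cells; compounds (final up to 57.5 uM) added 1 h before LPS (250 ng/mL) and ATP (1.25 mM) stimulation; lower signal means less secretion.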
Of the large screens only hits and unclear results are named; the others gave an inactive call; ! = a repeat was not active. Unless noted, the call rests on the fitted dose curve; in most records, active means well fitted curve in the direction sought with a large enough effect; inconclusive means small, poorly fitted or top-dose-only effect, or another doubt; inactive means no such curve, though single readings can be large; an effect the other way counts as inactive or inconclusive.

c1ccc2c(Oc3nc(Nc4ccc(N5CCOCC5)cc4)c4ncn(C5CCCCC5)c4n3)cccc2c1	none (no result: ATXN viability, TGFb SMAD3 inh, HepG2 viability, IL-1B inflam inh)
Cc1cccc2c(N3CCCC3)nc(CNS(=O)(=O)c3ccccc3Cl)nc12	none (no result: TGFb SMAD3 inh, ATXN2 expr inh, HepG2 viability, IL-1B inflam inh)
Cc1nnc(N2CCCC(C(=O)NCc3ccc(OC(C)C)cc3)C2)c2nn(-c3ccccc3)c(C)c12 (centres undefined)	ATXN viability 15.8µM, ATXN2 expr inh inconclusive, IL-1B inflam inh inconclusive
Cc1ccc(NC(=O)Cn2ncc(Cl)c(Cl)c2=O)cc1S(=O)(=O)N1CCCCC1	TGFb SMAD3 inh inconclusive, ATXN2 expr inh inconclusive, IL-1B inflam inh -74.7 (no result: ATXN viability)
COC(=O)c1cc(OC)c(OC)cc1NCC(=O)Nc1ccc(C)cc1	ATXN viability inconclusive, IL-1B inflam inh -52.1
Cc1cc(C)n(-c2nc(NC(C)C)nc(NC(C)(C)C)n2)n1	none (no result: ATXN viability, ATXN2 expr inh, IL-1B inflam inh)
Cc1ccc(NC(=O)CN(C)CC(=O)Nc2cccc(F)c2)cc1S(=O)(=O)N1CCCCCC1	ATXN viability inconclusive, TGFb SMAD3 inh inconclusive, IL-1B inflam inh -77.5
O=c1[nH]nc(-c2ccc(F)cc2)cc1-c1ccccc1	IL-1B inflam inh -72
O=[N+]([O-])c1ccc(Oc2cccnc2)c([N+](=O)[O-])c1	ATXN viability inconclusive, TGFb SMAD3 inh inconclusive, IL-1B inflam inh -112
COC(=O)c1ccc(/C=C2/SC(=S)N(CCC(=O)NCCCN3CCOCC3)C2=O)cc1	ATXN viability inconclusive, IL-1B inflam inh -57
Cc1ncc2c(c1CNC(=O)/C=C/c1cccs1)CCN(C(=O)c1c(C)noc1C)C2	none (no result: TGFb SMAD3 inh, ATXN2 expr inh, HepG2 viability, IL-1B inflam inh)
COc1cc(OC)cc(C(=O)Nc2ccc(-n3cnnn3)c(C)c2)c1	IL-1B inflam inh -67.5
Cc1cc(NC(=O)COc2ccccc2C)ccc1NC(=O)c1cccs1	IL-1B inflam inh -62.2
Cc1cnc(SCc2ccccn2)nc1C1CCCN(C(=O)c2coc3c2C(=O)CCC3)C1 (centres undefined)	none (no result: TGFb SMAD3 inh, ATXN2 expr inh, HepG2 viability, IL-1B inflam inh)
O=C(NCCCN1CCCCC1)c1[nH]c2ccccc2c1Sc1ccc(Cl)cc1	TGFb SMAD3 inh inconclusive, ATXN2 expr inh inconclusive, HepG2 viability 13µM (no result: ATXN viability, IL-1B inflam inh)
Cc1c(C(=O)c2ccc(N(C)C)cc2)c2ccccn2c1CCC#N	IL-1B inflam inh -73
COc1ccc(CCNc2nc(C)cc(=O)[nH]2)cc1OC	none
Cc1c(NC(=O)/C(C#N)=C/C2CC=CCC2)c(=O)n(-c2ccccc2)n1C (centres undefined)	none
CN(C(=O)CC(=O)Nc1ccc2nc3n(c(=O)c2c1)CCCCC3)c1ccccc1F	none (no result: IL-1B inflam inh)
NCCCn1c(C(=O)c2ccc(Cl)cc2)c2ccc(C(F)(F)F)cc2[n+]1[O-]	none
COCCNC(=O)/C(C#N)=C/c1cc(C(C)C)c(OC)cc1C	IL-1B inflam inh -71
CCCN(CC(=O)Nc1ccccc1C)C(=O)CCN1C(=O)c2cccc([N+](=O)[O-])c2C1=O	IL-1B inflam inh -51.4
O=C(NCC1(N2CCOCC2)CCCC1)c1cnn(-c2nccc(-c3ccco3)n2)c1C1CC1	none (no result: TGFb SMAD3 inh, ATXN2 expr inh, HepG2 viability, IL-1B inflam inh)
COc1ccccc1C(=O)N[C@@H]1c2ccccc2C2(CCN(Cc3cccnc3)CC2)[C@H]1O	none (no result: TGFb SMAD3 inh, ATXN2 expr inh, HepG2 viability, IL-1B inflam inh)
O=C(Nc1ccccn1)c1ccc(Br)s1	IL-1B inflam inh -64
CC(=O)c1ccc(NC2=C(N3CCOCC3)C(=O)c3ccccc3C2=O)cc1	ATXN viability inconclusive, TGFb SMAD3 inh inconclusive, ATXN2 expr inh inconclusive, IL-1B inflam inh -76
CC(=O)NC(=S)Nc1sc2c(c1C#N)CCCCC2	IL-1B inflam inh -74.5
O=C1/C(=C\c2ccccc2)SC(=S)N1CCC(=O)N1CCCCC1CCO (centres undefined)	ATXN viability inconclusive, IL-1B inflam inh inconclusive
Cc1nc(C)c(-c2csc(Nc3ccc(S(N)(=O)=O)cc3)n2)s1	ATXN2 expr inh inconclusive, IL-1B inflam inh -59
Cc1ccccc1NC(=O)CSc1nnc(C)c(=O)[nH]1	none
CC1CN(CCCCOc2cccc(Oc3ccccc3)c2)CC(C)O1 (centres undefined)	IL-1B inflam inh -66.9
Cc1c(Cl)ccc2sc(N3CCN(C(=O)C4=COCCO4)CC3)nc12	ATXN viability inconclusive, IL-1B inflam inh -61
CCN(CC)CCNc1ccc(CO)c2sc3ccccc3c(=O)c12	ATXN viability 31.6µM, TGFb SMAD3 inh inconclusive, ATXN2 expr inh 28.2µM, IL-1B inflam inh -105.1
CCOc1ccc2cc(C(=O)NCc3ccccc3)c(=N)oc2c1	ATXN viability inconclusive, IL-1B inflam inh -76.7
O=C(COC(=O)Cc1ccccc1F)Nc1ccc(F)cc1F	HepG2 viability 3.55µM
CC[C@@]1(c2ccccc2OC)ON(c2ccccc2C(F)(F)F)C1=O	TGFb SMAD3 inh inconclusive, ATXN2 expr inh 22µM, HepG2 viability 14µM, IL-1B inflam inh -80 (no result: ATXN viability)
CN(C)CCCN(C(=O)c1ccc(S(=O)(=O)N2CCCCCC2)cc1)c1nc2ccc(F)cc2s1	ATXN2 expr inh inconclusive, IL-1B inflam inh -105
CC1CCN(c2ccc(-c3cccc(NC(=O)c4ccco4)c3)nn2)CC1	IL-1B inflam inh -78
CN(C(=O)COC(=O)c1cnc(Cl)c(Cl)c1)C1CCS(=O)(=O)C1 (centres undefined)	IL-1B inflam inh -86
Cc1cccc(C2c3[nH]c4ccccc4c3CCN2C(=O)CN2CCOC2=O)n1 (centres undefined)	none
O=C(NCc1ccccc1)c1ccc(-c2ccccc2F)o1	none
CCCCCOc1ccc(Br)cc1/C(C)=N/NC1=NCCN1	ATXN viability inconclusive, TGFb SMAD3 inh inconclusive, ATXN2 expr inh inconclusive, IL-1B inflam inh -103
Cc1ccc2nc(N(CCCN(C)C)C(=O)c3cc4ccccc4oc3=O)sc2c1	IL-1B inflam inh -51
CCOC(=O)N1CCN(C(=O)c2ccc3c(=O)n(-c4ccccc4F)c(=S)[nH]c3c2)CC1	none
Cc1cccc(C)c1NC(=O)C(=O)NCC(c1ccc2c(c1)OCO2)N1CCOCC1 (centres undefined)	none (no result: IL-1B inflam inh)
Cc1cc(C)cc(NC(=O)C2CCCN(c3cnccn3)C2)c1 (centres undefined)	none (no result: ATXN viability, ATXN2 expr inh, IL-1B inflam inh)
CSCCC(NC(=O)c1ccc([N+](=O)[O-])cc1Cl)C(=O)OCC(=O)NCCCc1ccccc1 (centres undefined)	TGFb SMAD3 inh 15.8µM
COc1ccccc1CC(=O)Nc1ccc2nc(Nc3cccc(C(F)(F)F)c3)cc(C)c2c1	none (no result: IL-1B inflam inh)
CC(C)C[C@@H](C(=O)NC1CCN(Cc2ccccc2)CC1)N1C(=O)N2CCc3c([nH]c4ccccc34)[C@@]2(C)C1=O	ATXN viability 25µM, TGFb SMAD3 inh inconclusive, ATXN2 expr inh inconclusive, HepG2 viability 13µM
CCOC(=O)c1c(C)oc2nc(C)nc(NCCCN3CCN(c4cccc(C)c4)C(C)C3)c12 (centres undefined)	none (no result: IL-1B inflam inh)

Screening data deposited in PubChem by National Center for Advancing Translational Sciences (NCATS).
